Assay outcomes from PubChem.
The list is not random: actives were taken first. Their share in the collection is about 8.7%.
JMJD2A Tudor – qHTS Assay for Inhibitors of JMJD2A-Tudor Domain; Lysine-specific demethylase 4A (Homo sapiens), O75164; AlphaScreen JMJD2A-Tudor / H3K4me3 peptide binding; Potency, µM (top dose mostly 114 µM), without a hit: at the top dose activity change, negative = inhibition, actives largely listed as inhibitors; hit rate 4.4% among 390,000; AID 504339, 2011; note: % is set by controls: 0 for no effect and ±100 for the full control effect; nearly all actives have a fitted effect of over 50% in size
ALOX12 inh – Primary qHTS assay for inhibitors of human arachidonate 12S-lipoxygenase (ALOX12): Round 2; hit rate 1.1% among 580,000; purified 12hLO, xylenol orange hydroperoxide absorbance; AID 1671190, 2021; Potency, µM (top dose mostly 108 µM), for inactives: at the top dose activity change, negative = inhibition, hits mostly inhibitors; Polyunsaturated fatty acid lipoxygenase ALOX12 (Homo sapiens), P18054; note: % is set by controls: 0 for no effect and ±100 for the full control effect
Target sequence (P18054 whole entry, looked up): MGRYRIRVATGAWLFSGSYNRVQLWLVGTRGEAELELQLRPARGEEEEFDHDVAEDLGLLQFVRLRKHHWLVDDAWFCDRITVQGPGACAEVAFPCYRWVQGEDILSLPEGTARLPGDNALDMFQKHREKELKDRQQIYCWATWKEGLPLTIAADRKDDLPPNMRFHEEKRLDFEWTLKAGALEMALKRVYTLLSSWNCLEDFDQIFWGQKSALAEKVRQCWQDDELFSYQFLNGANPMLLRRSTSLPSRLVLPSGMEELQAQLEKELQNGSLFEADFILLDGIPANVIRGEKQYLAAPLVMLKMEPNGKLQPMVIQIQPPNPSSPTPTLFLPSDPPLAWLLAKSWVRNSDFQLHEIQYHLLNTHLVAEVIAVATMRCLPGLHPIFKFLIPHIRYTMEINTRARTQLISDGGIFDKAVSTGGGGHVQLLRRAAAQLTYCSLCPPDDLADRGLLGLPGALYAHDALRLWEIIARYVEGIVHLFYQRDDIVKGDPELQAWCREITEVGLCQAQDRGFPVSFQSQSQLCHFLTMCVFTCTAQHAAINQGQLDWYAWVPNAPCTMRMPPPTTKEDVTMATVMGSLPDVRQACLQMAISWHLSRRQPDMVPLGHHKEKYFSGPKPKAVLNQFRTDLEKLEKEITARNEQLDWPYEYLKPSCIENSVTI
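Purified human 12hLO at 150 nM in 25 mM Hepes, 0.01% Triton X-100, pH 7.0, preincubated 15 min at room temperature with compound. Reaction started with 40 uM arachidonic acid, 30 min at room temperature. Hydroperoxide measured by Fe-xylenol orange, 573/405 nm absorbance ratio.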
BAZ2B block – qHTS Assay for Inhibitors of BAZ2B; AlphaScreen BAZ2B-H3K14Ac peptide displacement; Bromodomain adjacent to zinc finger domain protein 2B (Homo sapiens), Q9UIF8; hit rate 4.4% among 360,000; AID 504333, 2011; Potency, µM (highest dose often 114 µM), inactives show top-dose activity change, negative = inhibition, actives largely listed as inhibitors; note: % is set by controls: 0 for no effect and ±100 for the full control effect; nearly all actives have a fitted effect of over 60% in size
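Compounds, titrated to a top concentration of 110 uM, were incubated 30 min at room temperature with preformed BAZ2B/acetyl-K14 H3 peptide complex (50 nM each). Proximity signal was measured by AlphaScreen after 20 min with beads.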
G9a block – qHTS Assay for Inhibitors of Histone Lysine Methyltransferase G9a | Histone-lysine N-methyltransferase EHMT2 (Homo sapiens), Q96KQ7 | hit rate 8.8% among 350,000 | Potency, µM (series often up to 102 µM), for the others: at the top dose activity, negative = inhibition, usual class: inhibitors | G9a H3K9 monomethylation, AlphaScreen, 2 h; note: % is set by controls: 0 for no effect and ±100 for the full control effect; nearly all actives have a fitted effect of over 75% in size
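Signal arises when biotinylated H3K9 peptide, once monomethylated, bridges streptavidin donor and antibody-captured acceptor beads. Enzyme at 20 nM was preincubated 15 min with test compounds; peptide 500 nM and SAM 20 uM then reacted for 2 h.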
HP1b chromo inh – HTS for Inhibitors of HP1-beta Chromodomain Interactions with Methylated Histone Tails. hit rate 0.56% among 390,000. Chromobox protein homolog 1 (Homo sapiens), P83916. Potency, µM (top dose mostly 114 µM), inactives show top-dose activity change, negative = inhibition, most hits filed as inhibitors. AlphaScreen HP1-beta / biotin-H3K9me3 peptide binding. AID 540317, 2011; note: nearly all actives have a fitted effect of over 70% in size
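Compound inhibition of the preformed complex between 50 nM HP1-beta and 50 nM biotinylated H3K9me3 peptide was read by AlphaScreen. Buffer was PBS pH 7.4 with 0.01% Tween-20. Incubations ran 30 min at room temperature, with 10 ug/mL donor/acceptor beads.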
Sfp PPTase inh – qHTS Assay for Inhibitors of Bacillus subtilis Sfp phosphopantetheinyl transferase (PPTase). Potency, µM, for the others: largest response in the series, negative = inhibition, usual class: inhibitors. hit rate 3.5% among 310,000. Biochemical Sfp PPTase activity, qHTS. 4'-phosphopantetheinyl transferase ffp (Bacillus subtilis), Q9F4F7;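 note: the enzyme is Sfp with the accession as filed and its product quenches rhodamine fluorescence; 0% = enzyme reaction without inhibitor and -100% = no enzyme wells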
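Compounds were incubated with enzyme (final 15 nM) for 15 min at room temperature before substrate addition started the reaction. Fluorescence at 525 nm excitation, 598 nm emission was recorded immediately and after 30 minutes.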
* marks the source's active call; other numbers are inactive results; u = inconclusive; x = no result shown; ! = a repeat was not active; [ ] = remark or other dose. Calls come from the whole dose curve; as a rule, active = well fitted curve in the direction sought with a large enough effect; inconclusive = small, poorly fitted or top-dose-only effect, or another doubt; inactive = no such curve, though single readings can be large; an effect the other way counts as inactive or inconclusive. Potency is the fitted concentration of half-maximal effect.

SMILES	JMJD2A Tudor	ALOX12 inh	BAZ2B block	G9a block	HP1b chromo inh	Sfp PPTase inh
Cc1ccc(C(=O)N2CCCC(n3cc(-c4nc(C(C)C)no4)nn3)C2)s1 (stereo not drawn)	x	8.4%	x	x	x	x
O=C(Nc1nc(-c2ccccn2)cs1)c1cc(Cl)ccc1[N+](=O)[O-]	56.2µM*	u	14.1µM*	5.62µM*	u	44.7µM*
CCn1c2ccccc2c2cc(/C=N/n3c(-c4cc(C)[nH]n4)n[nH]c3=S)ccc21	u	3.1%	-34.4%	2.51µM*	-7.1%	-28.4%
CCn1c(CCCOc2ccc(Cl)cc2Cl)n[nH]c1=S	-22.6%	25.1µM*!	-30.4%	u	34.3%	-15.1%
CC(NC(=O)/C(C#N)=C/c1ccco1)c1ccccc1 (stereo not drawn)	-11.3%	87.7%	0.5%	1.3%	15.3%	50.1µM*
Cc1cc(NC(=S)N(Cc2ccc(Br)cc2)Cc2ccc(C(=O)O)cc2)ccc1Cl	-32.5%	44.7µM*	-36.8%	u	-7.0%	u
O=C(/C=C/c1ccco1)NCc1ccccn1	2.1%	3.7%	-10.2%	35.5µM*	31.2%	-64.7%
CCN(CC)CCn1c2c(c(SCC(=O)Nc3cccc4ccccc34)nc1=O)CCC2	-12.2%	-31.1%	1.7%	u	4.2%	x
CC(=O)Nc1nc(-c2cccs2)cs1	-11.0%	0.0%	7.3%	u	12.4%	50.1µM*
Cc1cc(Cl)ccc1OCCCc1n[nH]c(=S)n1Cc1ccccc1	x	15.8µM*	x	x	x	x
COC(=O)Nc1sc2c(c1C(N)=O)CCCCCC2	u	-19.8%	-3.0%	3.55µM*	-58.2%	-83.8%
COc1ccc(CN2C(=O)C(n3cccc3)c3ccccc32)cc1 (stereo not drawn)	x	-22.7%	x	x	x	x
Cc1ccc(C2=NC(=O)/C(=C/c3cc(O)c(O)c(Br)c3)S2)cc1	5.01µM*	u	3.55µM*	2.24µM*	3.16µM*	44.7µM*
CCOc1ccc(C(=O)Nc2nc(C)cs2)cc1OCC	x	3.9%	x	x	x	x
CCN(CC)S(=O)(=O)c1ccc(NCC2COc3ccccc3O2)c([N+](=O)[O-])c1 (stereo not drawn)	u	0.9%	u	u	u	4.1%
CC(C)N(C(=O)CSc1nnc(NC(=O)c2cccs2)s1)C(C)C	-12.5%	-20.5%	-3.4%	-11.5%[59 µM]	59.5%	29.5%
O=C(NCCCO)Nc1ccc2nc(-c3ccco3)c(-c3ccco3)nc2c1	x	x	3.55µM*	1.78µM*	x	14.1µM*
O=c1[nH]c2cc3c(cc2cc1C(c1nnnn1CC1CCCO1)N1CCCCCC1)OCO3 (stereo not drawn)	x	x	-2.2%	u	x	-2.3%
C#CCOCCOCCOCCNc1nc(N2CCN(C(=O)Cn3cc(CCCCN)nn3)CC2)nc(N2CCN(C(=O)Cn3cc(CCCN=C(N)N)nn3)CC2)n1	-16.3%	2.51µM*	8.4%	4.1%[2.33 µM]	29.5%	x
O=C(NCc1ccco1)c1ccccc1Br	50.1µM*	1.5%	12.5%	9.4%[12.7 µM]	-22.9%	17.1%
Cc1cc(Cl)ccc1OCC(=O)Nc1nc(-c2cccnc2)cs1	9.2%	-0.9%	2.6%	60.2%[59 µM]	35.5%	13.6%
COc1cccc(C2c3c(ncn(-c4ccccc4)c3=N)Oc3ccc4ccccc4c32)c1 (stereo not drawn)	56.2µM*	x	x	x	x	x
CCOc1ccc(N2CC(c3nc4ccccc4n3Cc3cccc(C)c3)CC2=O)cc1 (stereo not drawn)	-34.0%	-1.8%	-20.7%	u	-5.1%	x
Cc1cc(O)c(C=Nc2ccc(N3CCOCC3)cc2)c(C)c1Cl	-16.4%	u	u	8.91µM*	0.1%	-13.3%
COC(=O)[C@H](C)NC(=O)c1cc2c(cn1)[nH]c1ccccc12	39.8µM*	u	u	1.41µM*	u	8.91µM*
SMILES	JMJD2A Tudor	ALOX12 inh	BAZ2B block	G9a block	HP1b chromo inh	Sfp PPTase inh
CCOc1cccc2sc(N(CCN(C)C)C(=O)c3ccc4c(c3)OCCO4)nc12	-24.1%	u	-31.7%	-47.3%	-4.8%	-6.2%
COc1cc(C2C(C(C)=O)=C(O)C(=O)N2CCN(C)C)ccc1O (stereo not drawn)	-2.6%	u	0.7%	15.7%[59 µM]	23.2%	3.4%
COc1ccc(C(=O)c2ccc(OC)c(OC)c2)cc1OC	-3.0%	-6.1%	-30.2%	99.2%[59 µM]	22.4%	16.0%
CN(C)CCn1c(=N)n(CC(O)c2ccc(Cl)c(Cl)c2)c2ccccc21 (stereo not drawn)	-14.7%	-0.4%	-8.3%	44.7µM*	14.3%	9.5%
O=C(CSc1ccc2c(c1)OCCO2)Nc1ncccc1O	50.1µM*	-5.7%	u	5.4%[0.501 µM]	36.6%	x
CCC(C)NCCOCCOc1cc(C)c(Cl)c(C)c1 (stereo not drawn)	3.98µM*	u	79.4µM*	u	u	15.8%
CN1CCN(CCCNC(=O)c2ccc3c(c2)N(Cc2ccc(F)cc2)CCS3)CC1	u	u	u	-6.7%	2.9%	-15.6%
Cc1cc(S(=O)(=O)N2CCC(CC(=O)NCc3ccccc3)C2)ccc1F (stereo not drawn)	x	29.1%	x	x	x	x
Cc1ccc(CNC(C)(C)CO)cc1	-9.9%	u	-13.6%	u	28.8%	-5.6%
CC1=CC(C)(C)Nc2ccc(OC(=O)c3cccnc3)cc21	u	-2.4%	39.8µM*	44.7µM*	-6.1%	u
O=C(CSc1nc(=O)n2ccccc2n1)Nc1cccc2ccccc12	u	-5.8%	-2.2%	50.1µM*	14.9%	x
CCOC(=O)c1ccc(NC(=O)C(C)N2C(=O)c3ccccc3C2=O)cc1 (stereo not drawn)	-18.2%	7.0%	0.0%	u	12.1%	0.0%
CSc1ccc(/C=C(/C#N)C(=O)Nc2c(C)cc(C)cc2C)cc1	x	8.1%	x	x	x	x
CCn1c2ccccc2c2cc(/C=N/n3cn[nH]c3=S)ccc21	17.8µM*	u	u	-0.4%[0.501 µM]	-33.2%	-25.2%
CCCCCC/C=C\CCCCCCCc1cccc(O)c1C(=O)O	x	11.8%	x	2.5%[2.33 µM]	x	9.0%
COc1cccc(-n2ccnc2SCC(=O)Nc2ccccc2F)c1	u	31.0%	25.1µM*	-46.1%	u	u
CN(C)CCCNc1nc(-c2ccccc2)nc2ccccc12	-15.9%	u	7.8%	79.4µM*	29.8%	18.5%
CN(C)c1ccc(N=Nc2ccccc2C(=O)OCC(=O)N2CCCCCC2)cc1	28.2µM*	-9.8%	12.6µM*	8.91µM*	17.8µM*	-9.7%
